Results reported in the supplement of paper PMC9135407.
Several values for one entry are separate records, joined by “and”; a condition that tells them apart may be missing. Equal values may be shown once. Where a name gives a salt, the structure may show the parent alone. Out of some 5,800 compounds screened, about 620 (11%) showed activity. This excerpt belongs to a sample that is enriched for actives. Unmarked numbers belong to inactive results.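 How the source made its calls: active = score above a cut-off or among the top three wells of a plate; in these data no inactive exceeds 0.85.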

System: primary human hepatic stellate cells (donor 1)
Experiment: scaled lipid accumulation score (0 = DMSO-like, 1 = nortriptyline-like); higher = stronger HSC inactivation (lipid re-accumulation), active = hit call of the paper
Conditions: 48 h
Experimental: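 Primary lipid accumulation screen in primary human hepatic stellate cell myofibroblasts (donor 1, passage 8) in 384-well plates. 100 nL of library compound was pin-transferred into 30 µL medium in duplicate, and cells were treated for 48 h. The 'Scaled' score combines distance from plate baseline, toxicity and reproducibility penalties, and is normalised to nortriptyline (positive) and DMSO (negative) controls on each plate. A hit is defined as scaled >0.85 or among the top 3 wells per plate.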

[1] = library stock concentration: 80 uM
[2] = library stock concentration: 400 uM
[3] = library stock concentration: 2 mM
[4] = library stock concentration: 10 mM
[5] = library stock concentration: 1 mM
[6] = library stock concentration: 3.33 mM

COC(=O)/C=C/C(=O)N(O)CCCCNCc1ccc(COC(=O)Nc2cccc3ccccc23)cc1 [Methylstat]
scaled lipid accumulation score [1]: ≤ 0
scaled lipid accumulation score [2]: ≤ 0
scaled lipid accumulation score [3]: ≤ 0
scaled lipid accumulation score [4]: 0.26

CCCCC[C@H](O)/C=C/[C@H]1[C@H](O)CC(=O)[C@@H]1CCCCCCCCC(=O)O [1a,1b-dihomo Prostaglandin E1]
scaled lipid accumulation score [5]: ≤ 0

CC1=C(/C=C/C(C)=C/C=C/C(C)=C/C=C/C=C(C)/C=C/C=C(C)/C=C/C2=C(C)C(=O)CCC2(C)C)C(C)(C)CCC1=O [Canthaxanthin]
scaled lipid accumulation score (library stock concentration: 3.5 mM): 1.25 (active)

CC1=C(/C=C/C(C)=C/C=C/C(C)=C/C=C/C=C(C)/C=C/C=C(C)/C=C/C2=C(C)CCCC2(C)C)C(C)(C)CCC1 [Beta Carotene]
scaled lipid accumulation score [6]: ≤ 0
scaled lipid accumulation score [4]: ≤ 0

CC1=C(/C=C/C(C)=C/C=C/C(C)=C/C=C/C=C(C)/C=C/C=C(C)/C=C/C2=C(C)C(=O)[C@@H](O)CC2(C)C)C(C)(C)C[C@H](O)C1=O [Astaxanthin]
scaled lipid accumulation score [4]: ≤ 0

CC(=O)N1CCCC1C(=O)O (stereo unspecified) [N-acetylproline]
scaled lipid accumulation score [4]: ≤ 0

C[C@]12C=CC(=O)C=C1CC[C@@H]1[C@@H]2[C@@H](O)C[C@@]2(C)[C@H]1CC[C@]2(O)C(=O)COC(=O)CCC(=O)O
scaled lipid accumulation score [4]: ≤ 0

O=C(CCc1ccc(O)cc1)c1c(O)cc(O)cc1O[C@@H]1O[C@H](CO)[C@@H](O)[C@H](O)[C@H]1O [Phlorizin]
scaled lipid accumulation score [6]: ≤ 0
scaled lipid accumulation score [4]: ≤ 0

CCCCC/C=C\C=C1\C(=O)CC[C@@H]1C/C=C\CCCC(=O)O
scaled lipid accumulation score [5]: ≤ 0

CC(=O)OC[C@H]1O[C@@H]([S-])[C@H](OC(C)=O)[C@@H](OC(C)=O)[C@@H]1OC(C)=O.CCP(CC)CC.[Au+] [Auranofin]
scaled lipid accumulation score [4]: 0.439

CC[P](CC)(CC)=[Au][S][C@@H]1O[C@H](COC(C)=O)[C@@H](OC(C)=O)[C@H](OC(C)=O)[C@H]1OC(C)=O [Auranofin]
scaled lipid accumulation score (library stock concentration: 2.9 mM): 0.86 (active)

CC[C@@H](CO)Nc1nc(NCc2ccc(-c3ccccn3)cc2)c2ncn(C(C)C)c2n1 [CR8, (S)-Isomer]
scaled lipid accumulation score [6]: ≤ 0

CSc1nc(N)c2ncn([C@@H]3O[C@H](COP(=O)(O)OP(=O)(O)OP(=O)(O)O)[C@H](O)C3O)c2n1 (stereo partly specified) [2-Methylthioadenosine triphosphate tetrasodium]
scaled lipid accumulation score [4]: ≤ 0

CS(=O)(=O)c1ccc(-n2nc(C(F)(F)F)cc2-c2ccc(F)cc2)cc1
scaled lipid accumulation score [4]: ≤ -0.055

CS(=O)(=O)CCNCc1ccc(-c2ccc3ncnc(Nc4ccc(OCc5cccc(F)c5)c(Cl)c4)c3c2)o1 [listing 1 of 2 here]
scaled lipid accumulation score [3]: 1.7 (active)

CCC(=O)Nc1ccc2ncnc(Nc3cccc(Br)c3)c2c1
scaled lipid accumulation score [6]: ≤ 0

Cc1cc(Nc2ncnc3ccc(-c4ccc(CNCCS(C)(=O)=O)o4)cc23)ccc1Oc1ccn2ncnc2c1 [HER2-Inhibitor-1] [listing 1 of 2 here]
scaled lipid accumulation score [4]: 0.977 (active)

C=CC(=O)Nc1ccc2ncnc(Nc3ccc(OCc4cccc(F)c4)c(Cl)c3)c2c1
scaled lipid accumulation score [1]: ≤ -0.016
scaled lipid accumulation score [2]: ≤ -0.016
scaled lipid accumulation score [3]: ≤ -0.016
scaled lipid accumulation score [6]: 0.132
scaled lipid accumulation score [4]: 0.378 and 0.75

CS(=O)(=O)CCNCc1nc(-c2ccc3ncnc(Nc4ccc(OCc5cccc(F)c5)c(Cl)c4)c3c2)cs1.Cl.Cl
scaled lipid accumulation score [4]: 1.38 (active)

C[C@@H]1COC(Nc2ccc3ncnc(Nc4ccc(OCc5nccs5)c(Cl)c4)c3c2)=N1 [Varlitinib]
scaled lipid accumulation score [6]: 0.382
scaled lipid accumulation score [4]: 0.594

Cc1ccc(CNc2ncnc3ccc(-c4ccc(CO)o4)cc23)o1
scaled lipid accumulation score [6]: ≤ -0.009
scaled lipid accumulation score [4]: ≤ 0

CS(=O)(=O)CCNCc1ccc(-c2ccc3ncnc(Nc4ccc(OCc5cccc(F)c5)c(Cl)c4)c3c2)o1 [listing 2 of 2 here]
scaled lipid accumulation score [1]: ≤ 0
scaled lipid accumulation score [2]: ≤ 0 and 0.144
scaled lipid accumulation score [3]: 0.42
scaled lipid accumulation score [4]: 0.429

Cc1cc(Nc2ncnc3ccc(-c4ccc(CNCCS(C)(=O)=O)o4)cc23)ccc1Oc1ccn2ncnc2c1 [HER2-Inhibitor-1] [listing 2 of 2 here]
scaled lipid accumulation score [6]: 0.203

CC(C)(O)CC(=O)NCCn1ccc2ncnc(Nc3ccc(Oc4cccc(C(F)(F)F)c4)c(Cl)c3)c21
scaled lipid accumulation score [6]: ≤ 0
scaled lipid accumulation score [4]: 0.302

CC(C)CCCCCCC/C=C/C(=O)O [trans-.DELTA.2-11-methyl-Dodecenoic Acid]
scaled lipid accumulation score [5]: ≤ 0

CC(C)=CCC/C(C)=C/CC/C(C)=C/CSCC(=O)O [Farnesylthioacetic acid]
scaled lipid accumulation score [5]: ≤ -0.021

CC(C)=CCC/C(C)=C/CC/C(C)=C/CSCC(=O)O [S-Farnesyl Thioacetic Acid]
scaled lipid accumulation score [5]: 0.018

CCCCCCCCCC(=O)NC(CN1CCOCC1)C(O)c1ccccc1 (stereo unspecified) [PDMP (hydrochloride)]
scaled lipid accumulation score [5]: ≤ 0

C1CCN2C[C@@H]3C[C@@H](CN4CCCC[C@@H]34)[C@H]2C1 [Sparteine sulfate]
scaled lipid accumulation score (library stock concentration: 6 mM): ≤ -0.001
scaled lipid accumulation score [4]: 0.072

C1CCN2C[C@@H]3C[C@@H](CN4CCCC[C@@H]34)[C@H]2C1 [Sparteine (-)]
scaled lipid accumulation score: ≤ 0

CCCCC[C@H](O)/C=C/[C@H]1[C@H](O)CC(=O)[C@@H]1C/C=C\CCCC(=O)O [Prostaglandin E2]
scaled lipid accumulation score [5]: ≤ 0
scaled lipid accumulation score [4]: ≤ -0.001

CCCCC[C@H](O)/C=C/[C@H]1[C@H](O)CC(=O)[C@@H]1C/C=C\CCCC(=O)O [Dinoprostone]
scaled lipid accumulation score (library stock concentration: 5.7 mM): ≤ -0.006

CCCCC[C@H](O)/C=C/[C@H]1[C@H](O)CC(=O)[C@@H]1C/C=C\CCCC(=O)O [Prostaglandin  E2]
scaled lipid accumulation score [5]: ≤ -0.021

Cc1ccc2c(c1)C(=O)C1(O)CCN(c3ccccc3)C1=N2 (single isomer, unassigned; (-)) [(-)-Blebbistatin]
scaled lipid accumulation score [1]: ≤ -0.001
scaled lipid accumulation score [2]: ≤ -0.001
scaled lipid accumulation score [5]: ≤ 0
scaled lipid accumulation score [3]: ≤ -0.001
scaled lipid accumulation score [6]: ≤ -0.009
scaled lipid accumulation score [4]: 0.264

CCCCC/C=C\C/C=C\CC/C=C\CCCC(=O)OC [Pinolenic Acid methyl ester]
scaled lipid accumulation score [5]: ≤ 0

CC(C)(C)c1cnc(CSc2cnc(NC(=O)C3CCNCC3)s2)o1
scaled lipid accumulation score [1]: 0.373
scaled lipid accumulation score [2]: 0.262 and 0.17
scaled lipid accumulation score [3]: 0.414 and 0.498
scaled lipid accumulation score [6]: 0.468
scaled lipid accumulation score [4]: 0.32 and 0.42 and 0.56

CN([C@@H](Cc1ccc(OS(=O)(=O)c2cccc3cnccc23)cc1)C(=O)N1CCN(c2ccccc2)CC1)S(=O)(=O)c1cccc2cnccc12
scaled lipid accumulation score [1]: ≤ 0
scaled lipid accumulation score [2]: ≤ 0
scaled lipid accumulation score [3]: ≤ 0
scaled lipid accumulation score [4]: 0.021

COC(=O)C1=CO[C@@H](C)[C@H]2CN3CCc4c([nH]c5ccccc45)[C@@H]3C[C@H]12 [Ajmalicine hydrochloride]
scaled lipid accumulation score: 0.17

CCCCc1nn(-c2ccccc2C(F)(F)F)c(=O)n1Cc1ccc(-c2ccccc2S(=O)(=O)NC(=O)c2sccc2C)cc1
scaled lipid accumulation score [4]: ≤ -0.001

c1ccc2c(-c3cnn4cc(-c5ccc(N6CCNCC6)cc5)cnc34)ccnc2c1
scaled lipid accumulation score [1]: 0.107
scaled lipid accumulation score [2]: ≤ -0.009
scaled lipid accumulation score [3]: 0.656
scaled lipid accumulation score [4]: 0.103

CCCCCC(=O)CC[C@@H]1[C@@H](C/C=C\CCCC(=O)O)[C@@H](O)C[C@H]1O [13,14-dihydro-15-keto Prostaglandin F2.alpha.]
scaled lipid accumulation score [5]: ≤ 0

NC(=O)c1cccc(-c2cc(Nc3ccc(OC(F)(F)F)cc3)ncn2)c1
scaled lipid accumulation score [1]: ≤ 0
scaled lipid accumulation score [2]: ≤ 0
scaled lipid accumulation score [3]: 0.03
scaled lipid accumulation score [6]: ≤ 0
scaled lipid accumulation score [4]: ≤ 0 and 0.198

CCCCCCCCCCCCC(O)C(=O)O (stereo unspecified) [2-Hydroxymyristic acid]
scaled lipid accumulation score [5]: 0.03

CCCCCCCCCCCCC(O)C(=O)O (stereo unspecified) [2-Hydroxymyristic Acid]
scaled lipid accumulation score [5]: ≤ 0

CC1=CC(=O)c2ccccc2C1=O [Menadione] [listing 1 of 2 here]
scaled lipid accumulation score: 0.873 (active)

COC1=C(OC)C(=O)c2ccccc2C1=O [2,3-Dimethoxy-1,4-naphthoquinone]
scaled lipid accumulation score [4]: 0.634

CC1=CC(=O)c2ccccc2C1=O [Menadione] [listing 2 of 2 here]
scaled lipid accumulation score [6]: ≤ 0
scaled lipid accumulation score [4]: 0.707 and ≤ 0
scaled lipid accumulation score (library stock concentration: 11.6 mM): 0.594

O=C1NC(=O)/C(=C/c2ccc3nccnc3c2)S1
scaled lipid accumulation score [1]: ≤ -0.016
scaled lipid accumulation score [2]: ≤ -0.016
scaled lipid accumulation score [3]: ≤ -0.016
scaled lipid accumulation score [4]: ≤ -0.016

COc1cc(CNC(=O)CCCC/C=C/C(C)C)ccc1O [Capsaicin]
scaled lipid accumulation score: ≤ 0
scaled lipid accumulation score [5]: ≤ 0
scaled lipid accumulation score [4]: ≤ 0

COc1cc(CNC(=O)CCCC/C=C/C(C)C)ccc1O [(E)-Capsaicin]
scaled lipid accumulation score [4]: ≤ 0

COc1cc(CNC(=O)CCCC/C=C/C(C)C)ccc1O [E-Capsaicin]
scaled lipid accumulation score (library stock concentration: 16.4 mM): 0.112

COc1cc(CNC(=O)CCCC/C=C/C(C)C)ccc1O [E-capsaicin]
scaled lipid accumulation score [4]: ≤ 0

COc1c(C)c2c(c(O)c1C/C=C(\C)CCC(=O)OCCN1CCOCC1)C(=O)OC2 [Mycophenolate Mofetil]
scaled lipid accumulation score [6]: ≤ 0
scaled lipid accumulation score [4]: ≤ 0

CC(C)c1cccc(C(C)C)c1N1C(=O)c2ccc(O)cc2C1=O
scaled lipid accumulation score [4]: 0.259

CN(C)CC(C)(C)CNc1nn2c(-c3ccccc3)nnc2cc1C1CCC1
scaled lipid accumulation score [2]: ≤ -0.005
scaled lipid accumulation score [3]: ≤ -0.005
scaled lipid accumulation score [4]: 0.159
